PGK inhibitor: blocks T. brucei phosphoglycerate kinase; P07378; PGK/GAPDH coupled, Kinase-Glo luminescence, 60 min; Potency, µM (series often up to 57.5 µM), without a hit: at the highest dose activity change, negative = inhibition, most hits filed as inhibitors; 380,000 tested, 0.043% active; AID 602233; further: on the % scale 0 is the no-effect control and ±100 the full control effect; nearly all actives have a fitted effect of over 60% in size
Target sequence (P07378 whole entry, looked up): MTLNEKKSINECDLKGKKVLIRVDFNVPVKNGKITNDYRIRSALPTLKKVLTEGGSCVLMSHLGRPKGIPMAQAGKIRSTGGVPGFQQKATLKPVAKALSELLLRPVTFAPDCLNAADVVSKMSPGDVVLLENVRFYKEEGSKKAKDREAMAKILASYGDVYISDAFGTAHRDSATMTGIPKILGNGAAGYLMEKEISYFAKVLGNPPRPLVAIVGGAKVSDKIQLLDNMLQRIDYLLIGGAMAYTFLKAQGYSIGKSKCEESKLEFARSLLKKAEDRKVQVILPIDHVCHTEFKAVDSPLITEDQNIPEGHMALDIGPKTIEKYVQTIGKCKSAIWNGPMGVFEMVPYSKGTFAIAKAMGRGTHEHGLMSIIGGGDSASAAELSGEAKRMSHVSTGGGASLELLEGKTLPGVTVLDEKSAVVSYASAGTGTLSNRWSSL
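Luminescent ATP detection (Kinase-Glo Plus) follows a 60-minute room-temperature incubation, with wells lacking PGK as controls. Buffer: 100 mM TEA (pH 7.6), 5 mM MgCl2, 0.01% Tween-20. Coupling enzyme GAPDH (100 nM final) supplies unstable 1,3-BPG in-well.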
ELG1 DNA repair: ELG1-dependent DNA repair inhibition | HEK293T ELG1-luciferase reporter, luminescence, 16 h; DNA damage induced by 5-fluorouridine | Potency, µM (top dose mostly 46.1 µM), for the others: at the highest dose activity change, negative = inhibition, usual class: inhibitors | 330,000 tested, 2.3% active; further: on the % scale 0 is the no-effect control and ±100 the full control effect; nearly all actives have a fitted effect of over 55% in size
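Step one: seed 2,000 cells per well. Step two: pin-transfer compound or DMSO alongside 5-fluorouridine. Step three: incubate 16 hr, 37 °C, 5% CO2. Step four: add ONE-Glo, wait 30 min, read luminescence.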
Tb PFK block: T. brucei PFK enzyme inhibition. O15648. T. brucei PFK, ADP-Glo luminescence. Potency, µM (doses to about 57.5 µM), for inactives: at the highest dose activity, negative = inhibition, usual class: inhibitors. 330,000 tested, 0.17% active. AID 485367;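 further: 0% = uninhibited 1x PFK enzyme wells and -100% = no-enzyme wells; nearly all actives have a fitted effect of over 60% in size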
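PFK 1.25 nM, F6P 0.5 mM, ATP 0.1 mM, 0.1 M TEA pH 8.0, 5 mM MgCl2, 0.01% Tween20, 0.1% BSA; 45 min RT. ADP-Glo readout. qHTS titration up to 57 uM; curves fitted, compounds curve-classed.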
PKM2 act: PKM2 (human) enzyme activation; purified PKM2, Kinase-Glo ATP luminescence, activation; response scale: 0% is enzyme alone, no compound; Potency, µM (highest dose often 57.5 µM), for inactives: top-dose activation, usual class: activators; 260,000 tested, 0.34% active; AID 1631; further: on the % scale 0 is the no-effect control and ±100 the full control effect; nearly all actives have a fitted effect of over 55% in size
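Kinase-Glo luminescence reports ATP generated from ADP (0.1 mM) and PEP (0.5 mM) by purified hPK-M2 after 1 h at room temperature, pH 7.2 imidazole buffer; intermediate enzyme activity allows detecting inhibitors and activators.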
Rango-impB inh: prevents formation of the Rango-importin beta complex; Potency, µM (titrated, usually from 92.2 µM), for inactives: at the top dose inhibition of complex formation; 340,000 tested, 0.031% active; Rango CFP/YFP FRET sensor + importin beta, 45 min; Q14974; calls by dose curve;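 further: 0% = DMSO wells and 100% = buffer wells lacking importin beta; nearly all actives have a fitted effect of over 15% in size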
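FRET biosensor Rango (snurportin 1 IBB between N-terminal EYFP and C-terminal Cerulean), 50 nM in PBS/1 mM DTT/0.02% Tween-20/0.1% BSA, preincubated 5 min RT with compound; 0.125 microM importin beta added, 45 min RT, CFP/YFP FRET ratio read.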
Rango release inh: prevents RanGTP from dissociating the Rango-importin beta complex. Biochemical FRET Rango-importin beta, RanGTP-induced dissociation. Potency, µM (highest dose often 46.1 µM), for inactives: at the highest dose activity change, negative = inhibition. 340,000 tested, 0.071% active; calls by dose curve; further: % of control where 0% means no effect; nearly all actives have a fitted effect of over 45% in size
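Two FRET readings bracket the reaction: one 5 min after compound meets Rango–importin beta, another 45 min after RanGTP-RCC1 (0.6 uM Ran, 0.2 uM RCC1, 2 mM GTP) is added. Only the second defines inhibition.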
* hit, by the source's call; i = inactive; ? = inconclusive; · = no result shown. Only some compounds are listed: those with a hit (about 2.4% of all), similar ones and a draw of the others. Unless noted, the call rests on the fitted dose curve; in most records, active means well fitted curve in the direction sought with a large enough effect; inconclusive means small, poorly fitted or top-dose-only effect, or another doubt; inactive means no such curve, though single readings can be large; an effect the other way counts as inactive or inconclusive. Potency means the concentration at half of the fitted maximal effect.

SMILES	PGK inhibitor	ELG1 DNA repair	Tb PFK block	PKM2 act	Rango-impB inh	Rango release inh
CC1CN(S(=O)(=O)c2ccc(NC(=O)c3cc(-c4ccccc4O)n[nH]3)cc2)CC(C)O1 (stereo not given)	-9%	20µM*	7%	4%	-4%	4%
O=C(Nc1ccc(S(=O)(=O)N2CCOCC2)cc1)c1cccs1	3%	-29%	2%	7%	-1%	-11%
COCCn1c(SC(C)C(=O)NCC2CCCO2)nc2scc(-c3ccc(F)cc3)c2c1=O (stereo not given)	8%	?	-1%	·	4%	5%
CCn1cnc2c1c(=O)n(CC(=O)NN)c(=O)n2Cc1ccccc1	9%	-13%	-4%	·	0%	?
O=C(c1cnn2c(C(F)(F)F)cc(-c3ccco3)nc12)N1CCCCCC1	-7%	0%	4%	-4%	?	?
CCNC(=O)/C(C#N)=C/c1c(N2CCN(Cc3ccc4c(c3)OCO4)CC2)nc2c(C)cccn2c1=O	i	21µM*	0%	-1%	-3%	6%
Cc1cccc(NC(=O)CSc2nsc(SCC(=O)Nc3cccc(C)c3)c2C#N)c1	·	8.2µM*	-1%	-1%	5%	9%
COc1cc2c(=O)n(CCc3ccccc3)c(=O)n(CC(=O)Nc3ccccc3)c2cc1OC	5%	·	·	·	·	·
CC(=O)N1CCc2cc(S(=O)(=O)NCCC(=O)NC3CCCc4ccccc43)ccc21 (stereo not given)	-2%	13µM*	-16%	-2%	3%	-2%
CCOC(=O)c1ccc(N2C(=O)c3n[nH]c(-c4ccco4)c3C2c2ccc([N+](=O)[O-])cc2)cc1 (stereo not given)	-5%	23µM*	1%	-2%	0%	2%
CC1CCc2nc(NC(=O)c3cc(C(C)(C)C)nn3C)sc2C1 (stereo not given)	-3%	?	0%	-5%	4%	-4%
Cc1cccc(/C=N/Nc2cc(N3CCOCC3)nc(N3CCOCC3)n2)c1	-6%	7.3µM*	-1%	0%	1%	0%
O=C(CN1C(=O)c2ccccc2C1=O)N1CCN(C2c3ccccc3-c3ccccc32)CC1	-12%	16µM*	2%	9%	-1%	-2%
Cc1ccc(-c2nc(-c3cccnc3)sc2CC(=O)Nc2ccc3nc(C)sc3c2)cc1	-2%	18µM*	8%	0%	0%	?
Cc1ccccc1N=Cc1c(O)n(-c2nccs2)c(=O)c2ccccc12	i	21µM*	12%	6%	?	?
CCN(C(=O)COC(=O)CC1CCCCC1)c1c(N)n(Cc2ccccc2)c(=O)[nH]c1=O	-1%	16%	7%	·	-8%	8%
CCCCCn1c(Sc2nc3ccccc3s2)nc2c1c(=O)[nH]c(=O)n2C	-6%	21µM*	2%	2%	-4%	0%
O=C(CSc1nnc(-c2cccnc2)s1)Nc1ccccc1	i	11%	2%	14µM*	0%	1%
Cc1oc2c(C)c(O)ccc2c(=O)c1-c1nncn1-c1ccccc1	-3%	0%	0%	18µM*	?	?
COc1ccccc1CN1C(=O)CN(C2CCCCCC2)C(=O)C1c1ccc(C)cc1 (stereo not given)	-6%	·	·	·	·	·
COc1ccc(NC(=O)COC(=O)c2cc(OC)c(OC)cc2NC(=O)c2ccco2)cc1OC	2%	23µM*	-1%	8%	-1%	-10%
COc1ccc(S(=O)(=O)Nc2ccc(-n3cccc3)cc2)cc1	i	?	-6%	10µM*	3%	5%
Cc1cccc(CSc2nn3c(=O)c(C)nnc3s2)c1	-1%	?	0%	10µM*	0%	13%
Cc1c(OCC(=O)N2CCN(c3ccccc3)CC2)ccc2c3c(c(=O)oc12)CCCC3	-2%	-7%	3%	·	2%	?

From PubChem
